This note sets out measurements from PubChem BioAssay (Tox21).

A number with no mark means an inactive call. Calls of active or inactive are those of the source. Unless noted, calls follow the shape of the dose curve; as a rule, active = well fitted curve in the direction sought with a large enough effect in the repeat runs; inconclusive = weak or mixed curves; inactive = no such curve, though single readings can be large; an effect the other way counts as inactive or inconclusive.

Experiment [1] is described as follows: qHTS assay for small molecule agonists of the p53 signaling pathway (AID 651631; calls by dose curve; also: nearly all actives have a fitted effect of over 15% in size). Summed up: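 Stably transfected HCT-116 cells (beta-lactamase behind p53 response elements) get compounds after a 5 h settling period; 16 h later at 37 °C, FRET substrate is loaded and fluorescence read after 2 h.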
Background: Quantitative high-throughput screening tests each substance at several concentrations.

A short description of experiment [2]: qHTS assay for small molecule agonists of the p53 signaling pathway - cell viability (AID 651633; calls by dose curve;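 also: p53RE-bla HCT reporter cells with a stable beta-lactamase p53 reporter; series mostly up to about 83 µM; nearly all actives have a fitted effect of over 30% in size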). Put shortly: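 p53RE-bla cells, seeded at 4,000 per well and rested 5 h at 37 C/5% CO2, received compounds in DMSO for 16 h at 37 C. CellTiter-Glo was then added, and luminescence was read after 30 min at room temperature to gauge cytotoxicity.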
Experiment [3] can be described thus: qHTS assay to test for compound auto fluorescence at 460 nm (blue) in HEK293 cells (AID 720678). Summed up: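 Intrinsic compound fluorescence is recorded in live HEK293 cultures after overnight incubation at 37C, 5% CO2, using excitation 405 nm and emission 460 nm. Values are referenced to triamterene.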
The nature of experiment [4]: qHTS assay to test for compound auto fluorescence at 590 nm (red) in HEK293 cells (AID 720679). Summed up:
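Red autofluorescence, HEK293 cells: 2,000 cells/well; attach 4-5 hr 37C; add 23 nL cpd or DMSO; incubate o/n 37C 5% CO2; read Ex540/Em590; Rose Bengal sodium reference.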

Experiment [5] is described as follows: qHTS assay to test for compound auto fluorescence at 590 nm (red) in HepG2 cell free culture (AID 720684). Put shortly: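 Ex 540 / Em 590 nm read of compound in cell-free MEM (10% FBS). Rose Bengal sodium reference.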
Experiment [6] addresses Glucocorticoid receptor (Homo sapiens) (UniProt P04150). Briefly: qHTS assay to identify small molecule agonists of the glucocorticoid receptor (GR) signaling pathway (AID 720691; active = well fitted activation curve with a large enough effect in the signal ratio in the repeat runs, not every such curve was filed as active; inconclusive = weak or mixed curves, or effect the other way; inactive = no such curve, though single readings can be large or run the other way; the % refers to the signal ratio). Summed up: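 HeLa GR-bla reporter line; cells pre-incubated 4 h, compound in DMSO 18 h at 37 C; LiveBLAzer B/G FRET substrate 2 h RT; fluorescence intensity read-out.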
Experiment [7] can be described thus: qHTS assay for identifying genotoxic compounds that show differential cytotoxicity against isogenic chicken DT40 cell lines with known DNA damage response pathways - wild type cell line (AID 743012). Also: nearly all actives have a fitted effect of over 60% in size. Put shortly: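 CellTiter-Glo luminescence readout of viability in wild type DT40 cells after 40 h compound exposure at 37 C/5% CO2; 300 cells/well; reagent incubated 30 min at room temperature before reading.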

Experiment [8] can be described thus: qHTS assay for identifying genotoxic compounds that show differential cytotoxicity against isogenic chicken DT40 cell lines with known DNA damage response pathways - Rev3 mutant cell line (AID 743014). Also: nearly all actives have a fitted effect of over 55% in size.
The nature of experiment [9]: qHTS assay to identify small molecule antagonists of the androgen receptor (AR) signaling pathway - cell viability counter screen (AID 743033; also: nearly all actives have a fitted effect of over 45% in size).
A short description of experiment [10]: qHTS assay to identify small molecule antagonists of the thyroid receptor (TR) signaling pathway - cell viability counter screen (AID 743064). Also: nearly all actives have a fitted effect of over 50% in size. Put shortly: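 Counter screen for cytotoxicity: compound plus T3 (1 nM final) on GH3.TRE-Luc cells, 23.5 h at 37 °C, then fluorescence viability readout with CellTiter-Fluor.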
Experiment [11] deals with Estrogen receptor (Homo sapiens) (UniProt P03372). The experiment can be described thus: qHTS assay to identify small molecule agonists of the estrogen receptor alpha (ER-alpha) signaling pathway (AID 743075; calls by dose curve;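 also: HEK293 GripTite cells with ER-alpha and UAS-driven beta-lactamase reporter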; also: potency is read from the fitted curve at half-maximal effect).
For experiment [12] the target is unchanged. Briefly: qHTS assay to identify small molecule agonists of the estrogen receptor alpha (ER-alpha) signaling pathway using the BG1 cell line (AID 743079). Also: nearly all actives have a fitted effect of over 20% in size. Also: potency is read from the fitted curve at half-maximal effect.
A short description of experiment [13]: qHTS assay to identify small molecule antagonists of the estrogen receptor alpha (ER-alpha) signaling pathway using the BG1 cell line (AID 743080; calls by dose curve;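 also: BG1 cells stimulated with 17beta-estradiol alongside compound; series mostly up to about 70 µM; nearly all actives have a fitted effect of over 25% in size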). Put shortly:
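Readout is ONE-Glo luminescence, taken 30 min at room temperature after reagent addition, preceded by a CellTiter-Fluor viability read; BG1-Luc-4E2 cells had received compound and 17beta-estradiol for 21.5 h at 37 C.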

Experiment [14] is described as follows: qHTS assay to identify small molecule that activate the aryl hydrocarbon receptor (AhR) signaling pathway - cell viability counter screen (AID 743086).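 Also: HepG2 liver cells carrying the AhR DRE luciferase reporter; series mostly up to about 70 µM; nearly all actives have a fitted effect of over 45% in size.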 Put shortly: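 HepG2-AhR-luc (HG2L7.5c1) cells, 4000/well, were preincubated 5 h at 37C, exposed to compound in qHTS format for 24 hr at 37C, then given CellTiter-Fluor for 30 min; viability was read as fluorescence in the reporter wells.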

Experiment [15] has as its target Peroxisome proliferator-activated receptor gamma (Homo sapiens) (UniProt P37231). Briefly: qHTS assay to identify small molecule agonists of the peroxisome proliferator-activated receptor gamma (PPARg) signaling pathway (AID 743094; active = well fitted activation curve with a large enough effect in the signal ratio in the repeat runs, not every such curve was filed as active; inconclusive = weak or mixed curves, or effect the other way; inactive = no such curve, though single readings can be large or run the other way; the % refers to the signal ratio). Summed up:
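HEK293H PPARg-bla cells, 5 h settle at 37C/5% CO2; compound (DMSO) 17 h, 37C; B/G FRET substrate 1 h RT; fluorescence intensity read-out. qHTS format.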

The target in experiment [16] is Nuclear receptor subfamily 1 group I member 2 (Rattus norvegicus) (UniProt Q9R1A7). Briefly: Rat pregnane X receptor (rPXR) activation by small molecules, qHTS assay (AID 1346983). Also: nearly all actives have a fitted effect of over 20% in size. Particulars: rPXR luciferase reporter cells, One-Glo luminescence, 24 h; max activation: active compounds read high. Summed up: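 Cell-based rPXR luciferase reporter assay, 2,000 cells per well, rested 5hr at 37 C before compound addition in DMSO, then 24 hr at 37 C. One-Glo reagent was added and luminescence read after 30 min at room temperature.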

Experiment [17] concerns the target Nuclear receptor subfamily 1 group I member 2 (Homo sapiens) (UniProt O75469). The experiment can be described thus: CYP3A4 induction through human pregnane X receptor (PXR) by small molecules, qHTS assay (AID 1346984). Also: nearly all actives have a fitted effect of over 40% in size. Summed up:
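HepG2-derived DPX-2 line carrying PXR plus a CYP3A4-promoter luciferase reporter; cells plated 5 hr, compound-exposed 24 hr at 37C. CYP3A4 activity probed with 3uM (final) Luciferin-IPA for 3hr, then luciferase read after One-Glo.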

Experiment [18] has the same target. The experiment can be described thus: Human pregnane X receptor (PXR) activation by small molecules, qHTS assay (AID 1346985). Also: nearly all actives have a fitted effect of over 40% in size. Summed up:
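DPX-2 cells (HepG2 co-transfected with a PXR response element and a CYP3A4-promoter luciferase construct) were seeded at 2,000 per well, rested 5 hr at 37C, then exposed to DMSO-dissolved compounds for 24 hr. Activation was read as luciferase luminescence.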

Experiment [19] is described as follows: qHTS assay to test for compound auto fluorescence at 535 nm (green) in HEK293 cells (AID 720680).
The nature of experiment [20]: qHTS assay to identify small molecule antagonists of the androgen receptor (AR) signaling pathway using the MDA cell line - cell viability counter screen (AID 743041; also: nearly all actives have a fitted effect of over 45% in size). Summed up: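 In this qHTS counter assay, fluorescence intensity after CellTiter-Fluor addition indicated viability of MDA-kb2 AR-luc cells given compounds and R1881 for 16 h at 37C.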
% is scaled to controls: 0 for no effect and ±100 for the full control effect.

Chain of Nuclear receptor subfamily 1 group I member 2 (Rattus norvegicus) (Q9R1A7 whole entry, looked up): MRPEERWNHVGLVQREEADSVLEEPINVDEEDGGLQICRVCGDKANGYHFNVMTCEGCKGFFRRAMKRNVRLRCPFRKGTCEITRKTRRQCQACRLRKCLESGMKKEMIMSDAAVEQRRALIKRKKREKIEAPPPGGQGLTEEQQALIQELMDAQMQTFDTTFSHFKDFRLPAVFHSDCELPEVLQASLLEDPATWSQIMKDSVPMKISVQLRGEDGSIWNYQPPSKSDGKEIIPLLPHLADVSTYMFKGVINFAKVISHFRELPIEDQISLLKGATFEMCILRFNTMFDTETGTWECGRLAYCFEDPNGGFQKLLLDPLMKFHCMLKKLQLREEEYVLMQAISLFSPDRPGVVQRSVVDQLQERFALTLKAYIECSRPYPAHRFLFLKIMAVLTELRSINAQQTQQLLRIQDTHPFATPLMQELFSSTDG
Chain of Peroxisome proliferator-activated receptor gamma (Homo sapiens) (P37231 whole entry, looked up): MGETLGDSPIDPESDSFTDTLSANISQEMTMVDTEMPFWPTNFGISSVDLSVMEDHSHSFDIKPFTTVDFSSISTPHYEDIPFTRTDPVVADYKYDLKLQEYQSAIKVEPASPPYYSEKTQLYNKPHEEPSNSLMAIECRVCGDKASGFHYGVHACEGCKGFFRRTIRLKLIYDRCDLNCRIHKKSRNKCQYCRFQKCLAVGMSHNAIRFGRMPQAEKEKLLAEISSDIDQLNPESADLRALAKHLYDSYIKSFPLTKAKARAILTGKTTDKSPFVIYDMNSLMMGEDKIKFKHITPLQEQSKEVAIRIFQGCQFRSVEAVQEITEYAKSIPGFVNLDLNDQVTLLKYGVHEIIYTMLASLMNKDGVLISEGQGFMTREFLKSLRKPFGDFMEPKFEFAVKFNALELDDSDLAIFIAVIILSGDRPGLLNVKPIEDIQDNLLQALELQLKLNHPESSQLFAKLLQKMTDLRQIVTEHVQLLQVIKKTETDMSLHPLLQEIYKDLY
Chain of Estrogen receptor (Homo sapiens) (P03372 whole entry, looked up): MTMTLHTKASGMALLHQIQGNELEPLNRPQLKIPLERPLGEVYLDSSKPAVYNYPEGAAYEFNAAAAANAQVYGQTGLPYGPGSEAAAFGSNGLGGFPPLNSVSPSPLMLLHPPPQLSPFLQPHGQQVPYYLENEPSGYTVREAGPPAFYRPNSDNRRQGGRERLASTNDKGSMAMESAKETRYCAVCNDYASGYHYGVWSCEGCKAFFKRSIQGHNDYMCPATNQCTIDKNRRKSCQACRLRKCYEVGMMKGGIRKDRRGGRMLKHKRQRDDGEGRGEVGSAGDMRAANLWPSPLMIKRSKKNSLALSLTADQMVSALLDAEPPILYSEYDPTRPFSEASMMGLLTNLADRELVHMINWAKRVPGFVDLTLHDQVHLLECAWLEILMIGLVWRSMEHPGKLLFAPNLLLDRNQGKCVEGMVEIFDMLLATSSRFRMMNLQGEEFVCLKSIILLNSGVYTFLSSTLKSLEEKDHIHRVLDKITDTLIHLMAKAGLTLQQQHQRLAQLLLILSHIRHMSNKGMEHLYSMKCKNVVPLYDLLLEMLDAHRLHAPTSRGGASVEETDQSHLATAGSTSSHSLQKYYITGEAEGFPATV
Chain of Glucocorticoid receptor (Homo sapiens) (P04150 whole entry, looked up): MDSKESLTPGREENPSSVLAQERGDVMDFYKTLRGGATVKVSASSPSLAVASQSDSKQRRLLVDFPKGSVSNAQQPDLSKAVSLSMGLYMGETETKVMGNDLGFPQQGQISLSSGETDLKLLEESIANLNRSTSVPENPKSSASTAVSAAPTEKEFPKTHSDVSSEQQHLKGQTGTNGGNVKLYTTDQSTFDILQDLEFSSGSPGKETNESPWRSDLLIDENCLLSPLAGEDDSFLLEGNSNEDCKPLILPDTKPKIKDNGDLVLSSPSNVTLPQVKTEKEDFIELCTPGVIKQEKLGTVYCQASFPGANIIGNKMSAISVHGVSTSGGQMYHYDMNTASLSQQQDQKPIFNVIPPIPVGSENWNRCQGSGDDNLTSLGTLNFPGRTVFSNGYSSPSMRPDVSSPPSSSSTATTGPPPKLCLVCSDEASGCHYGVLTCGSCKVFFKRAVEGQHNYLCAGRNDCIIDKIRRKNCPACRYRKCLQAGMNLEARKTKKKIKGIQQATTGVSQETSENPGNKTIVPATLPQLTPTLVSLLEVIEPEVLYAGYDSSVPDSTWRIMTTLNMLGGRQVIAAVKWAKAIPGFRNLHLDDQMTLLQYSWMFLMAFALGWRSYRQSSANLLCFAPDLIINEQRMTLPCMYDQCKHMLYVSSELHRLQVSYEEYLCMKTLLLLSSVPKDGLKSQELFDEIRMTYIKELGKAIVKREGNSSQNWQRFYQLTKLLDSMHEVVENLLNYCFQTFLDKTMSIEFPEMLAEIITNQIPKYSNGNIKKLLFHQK

Take `O=P(OC(CCl)CCl)(OC(CCl)CCl)OC(CCl)CCl`: the Potency result in experiment [1] is “inactive”.

With `NCC(O)c1cccc(O)c1` (stereo unspecified), the Potency result in experiment [1], in experiment [2], in experiment [3], in [6], in experiment [7] and in [8] was “inactive” each time. For the same compound, the Potency result in [9], in [10], in experiment [11], in [12], in experiment [13] and in experiment [14] was “inactive” in each case. Besides, the Potency entry in experiment [15], in experiment [17] and in experiment [18] was “inactive” throughout. Moreover, the result in [4] and in experiment [5] was inactive. For the same compound, in experiment [16], the max activation is -2.06%.

Take `CC(=O)O[C@H]1CC[C@H]2[C@@H]3CCC4=CC(=O)CCC4=C3C=C[C@]12C`: the Potency entry in experiment [1], in experiment [2], in experiment [3], in experiment [6], in experiment [9] and in experiment [10] was “inactive” each time. Further, the Potency result in [13], in [14], in [15], in experiment [17] and in experiment [18] was “inactive” each time. Also, the call in experiment [4] and in [5] was inactive. Besides, the Potency is 2.68 µM [inconclusive] (active) in experiment [11] and 0.531 µM (active) in experiment [12]. For the same compound, in experiment [16], the max activation was -1.98%.

In the case of `CCC1(C)CC(=O)NC(=O)C1`, the Potency entry in experiment [1], in experiment [19], in experiment [6], in experiment [7], in [8] and in experiment [9] was “inactive” throughout. Also, the Potency entry in experiment [20], in [10], in [11], in experiment [12], in [14] and in experiment [15] was “inactive” each time. Moreover, the Potency entry in experiment [17] and in experiment [18] was “inactive” throughout. The call in experiment [4] and in experiment [5] was inactive. Also, the max activation in experiment [16] is 0.0054%.

For `CC(=O)OO`, the Potency result in experiment [1], in experiment [3], in [8], in experiment [20], in experiment [10] and in experiment [11] was “inactive” each time. Also, the Potency entry in [12], in experiment [13], in [14], in experiment [15], in experiment [17] and in experiment [18] was “inactive” in each case. Also, the result in experiment [4] and in experiment [5] was inactive. The max activation in experiment [16] is -0.773%.

Regarding `CCC(=O)O[C@@](Cc1ccccc1)(c1ccccc1)[C@@H](C)CN(C)C`, the Potency entry in [1], in [2], in experiment [3], in experiment [19], in experiment [7] and in [8] was “inactive” throughout. The Potency entry in [20], in experiment [14], in experiment [17] and in experiment [18] was “inactive” each time. For the same compound, the compound was called inactive in experiment [4] and in experiment [5]. The max activation in [16] is 0.731%.

Consider `O=C1CN(O)C(c2ccccc2)=c2cc(Cl)ccc2=N1`, for which the Potency entry in experiment [1], in [2], in experiment [3], in experiment [19], in experiment [6] and in experiment [7] was “inactive” in each case. Besides, the Potency entry in experiment [8], in [9], in experiment [20], in experiment [10], in experiment [14] and in [15] was “inactive” each time. Besides, the Potency entry in experiment [17] and in experiment [18] was “inactive” in each case. Further, the call in experiment [4] and in experiment [5] was inactive. Also, the max activation in experiment [16] is -6.23%.

Turning to `C=CCN(C1=NCCN1)c1c(Cl)cccc1Cl`, the Potency entry in experiment [1], in experiment [2], in experiment [3], in experiment [19], in experiment [6] and in experiment [7] was “inactive” throughout. Further, the Potency result in experiment [8], in [9], in experiment [20], in [10], in experiment [11] and in experiment [13] was “inactive” throughout. Further, the Potency entry in experiment [14], in experiment [15], in [17] and in experiment [18] was “inactive” in each case. In addition, the call in experiment [4] was inactive. The Potency in [12] is 11.9 µM (active). Further, in experiment [16], the max activation was -3.97%.
